Assay outcomes: PubChem, National Center for Advancing Translational Sciences (NCATS)
This is a sample that favours compounds with a hit; in the whole collection about 19% have one here.
TDP1 inh: qHTS Assay for Inhibitors of Tyrosyl-DNA Phosphodiesterase (TDP1); 350,000 tested, 0.28% active; recombinant TDP1, AlphaScreen DNA substrate cleavage; Potency, µM (series often up to 130 µM), actives largely listed as inhibitors; also: nearly all actives have a fitted effect of over 40% in size
Target sequence (Q9NUW8 whole entry, looked up): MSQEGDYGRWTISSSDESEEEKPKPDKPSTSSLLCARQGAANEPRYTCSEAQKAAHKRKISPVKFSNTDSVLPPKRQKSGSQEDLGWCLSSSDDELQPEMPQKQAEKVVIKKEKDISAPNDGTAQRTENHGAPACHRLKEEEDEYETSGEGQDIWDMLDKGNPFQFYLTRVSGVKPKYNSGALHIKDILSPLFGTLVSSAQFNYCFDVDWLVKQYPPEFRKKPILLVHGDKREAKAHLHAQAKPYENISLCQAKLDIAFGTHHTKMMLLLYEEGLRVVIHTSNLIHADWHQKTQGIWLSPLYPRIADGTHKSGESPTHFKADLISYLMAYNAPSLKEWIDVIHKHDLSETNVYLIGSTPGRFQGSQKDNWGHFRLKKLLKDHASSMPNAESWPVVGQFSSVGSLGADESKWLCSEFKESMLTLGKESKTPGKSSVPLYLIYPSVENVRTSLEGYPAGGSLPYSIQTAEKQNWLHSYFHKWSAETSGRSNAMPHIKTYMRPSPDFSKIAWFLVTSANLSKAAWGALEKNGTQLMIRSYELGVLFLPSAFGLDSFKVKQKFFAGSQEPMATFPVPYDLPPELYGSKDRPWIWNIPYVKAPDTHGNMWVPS
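Recombinant E. coli-expressed Tdp1 (1 nM) preincubated with compound 15 min at RT, then 5'-biotin/3'-phosphotyrosine-FITC DNA substrate (15 nM) added for 5 min. AlphaScreen beads (10 ug/ml) added, 10 min RT; tyrosine-FITC cleavage read as signal loss.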
ELG1 DNA repair: qHTS screen for small molecules that inhibit ELG1-dependent DNA repair in human embryonic kidney (HEK293T) cells expressing luciferase-tagged ELG1. HEK293T ELG1-luciferase reporter, luminescence, 16 h; DNA damage induced by 5-fluorouridine. Potency, µM (series often up to 46.1 µM), usual class: inhibitors. 330,000 tested, 2.3% active; also: nearly all actives have a fitted effect of over 55% in size
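Cells (2,000 per well) received 5-fluorouridine plus test compound or DMSO and were incubated 16 hr at 37 °C, 5% CO2. Luciferase activity was read by luminescence 30 min after ONE-Glo addition; signal suppression marked inhibition of damage-induced ELG1 function.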
TDP1 cell CPT: qHTS for Inhibitors of human tyrosyl-DNA phosphodiesterase 1 (TDP1): qHTS in cells in presence of CPT; chicken DT40 Tdp1-/-;hTDP1 cells + 20 nM CPT, ATP luminescence, 48 h; Potency, µM (top dose mostly 46.2 µM), actives largely listed as inhibitors; 420,000 tested, 12% active; AID 686979, 2013; also: nearly all actives have a fitted effect of over 55% in size
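Cell growth measured by CellTiter-Glo luminescence after a minimum 48 h, 37 C compound exposure with 20 nM CPT in Tdp1-knockout DT40 cells stably expressing hTDP1, seeded 400/well; qHTS titration format.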
TDP1 cell noCPT: qHTS for Inhibitors of human tyrosyl-DNA phosphodiesterase 1 (TDP1): qHTS in cells in absence of CPT; DT40 Tdp1-/- hTDP1 cells, no CPT, ATP luminescence, 48 h; Potency, µM (doses to about 46.2 µM), most hits filed as inhibitors; 420,000 tested, 15% active; also: nearly all actives have a fitted effect of over 55% in size
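A cellular qHTS used chicken DT40 cells lacking endogenous Tdp1 but carrying stably transfected human TDP1. Compounds were applied without camptothecin, and cell growth kinetics were judged by ATP-dependent luminescence after ≥48 hr.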
IL1B secr inh: qHTS for Inhibitors of Inflammasome Signaling: IL-1-beta AlphaLISA Primary Screen; THP-1 LPS/ATP IL-1B secretion, AlphaLISA, 16 h; active compounds read low; activity change, % at 57.5 µM; 360,000 tested, 4.7% active; AID 743279, 2014; in the data active = activity change below about -50%; inconclusive = mostly about -30% to -49%
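Secreted IL-1B measured by AlphaLISA bead assay after 16 h compound exposure of THP-1 cells; compounds (final up to 57.5 uM) added 1 h before LPS (250 ng/mL) and ATP (1.25 mM) stimulation; lower signal means less secretion.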
Giardia kill: Small Molecules that selectively kill Giardia lamblia: qHTS; Giardia lamblia trophozoite viability; activity change, % at 7.66 µM, hits read low; 340,000 tested, 0.15% active; in the data active = activity change below about -80%; inconclusive = between about -30% and that limit;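 also: parasites exposed to compound for two days anaerobically before the ATP read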
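Each well holds 100 Giardia trophozoites and compound. After two days (48 hrs) at 37 deg C in anaerobic conditions, ATP is quantified by luminescence.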
Hits are given with their value; [ ] = another dose, or the depositor's remark. Unless noted, calls follow the shape of the dose curve; as a rule, active = well fitted curve in the direction sought with a large enough effect; inconclusive = small, poorly fitted or top-dose-only effect, or another doubt; inactive = no such curve, though single readings can be large; an effect the other way counts as inactive or inconclusive.

For COc1ccc(/C=C(/C#N)c2nc(-c3ccc(Br)cc3)cs2)cc1 the results were TDP1 inh inactive[12.3 µM], TDP1 cell CPT inconclusive and TDP1 cell noCPT 23.1µM.
COc1ccc(N2CCN(c3csc4ccc(Cl)cc4c3=O)CC2)cc1 was read as TDP1 inh inactive, TDP1 cell CPT inconclusive and TDP1 cell noCPT inconclusive.
CCOc1ccccc1C(=O)N[C@H](C(=O)Nc1nc2c(s1)CCCC2)C(C)C was read as TDP1 inh inactive, ELG1 DNA repair inconclusive, TDP1 cell CPT 16.4µM, TDP1 cell noCPT 18.4µM, IL1B secr inh inconclusive and Giardia kill inactive.
Cc1cccc(NC(=O)COc2nsnc2N2CCOCC2)c1 was read as TDP1 inh inactive, ELG1 DNA repair inactive, TDP1 cell CPT inactive, TDP1 cell noCPT inactive, IL1B secr inh inactive and Giardia kill inactive.
`CCOC(=O)C1=C(C)N=c2sc(=Cc3cc(Cl)c(OCC(=O)O)c(OC)c3)c(=O)n2C1c1ccccc1Cl` (stereo not given) gave TDP1 cell CPT inconclusive, TDP1 cell noCPT 21µM and IL1B secr inh inactive.
For Cc1ccc(NC(=O)C2CCC(CNS(=O)(=O)c3cccs3)CC2)cc1C (stereo not given) the results were TDP1 inh inactive, TDP1 cell CPT 15µM and TDP1 cell noCPT 15µM.
Screening CN(C)c1ccc(-c2ccc3ncnc(NC4CC4)c3c2)cc1 returned TDP1 cell CPT 8.2µM and TDP1 cell noCPT 13µM.
`C=CC[C@@H](CC(=O)N(CCO)Cc1ccccc1)C(=O)N[C@H](COC(=O)[C@@H](CC=C)Cc1ccc(F)cc1)Cc1ccccc1` gave TDP1 inh inactive, ELG1 DNA repair inactive, TDP1 cell CPT inconclusive, TDP1 cell noCPT 23.1µM, IL1B secr inh -63.5 and Giardia kill inactive.
For CCOC(=O)c1c(NC(=O)COC(=O)CNC(=O)c2ccco2)sc(C)c1C the results were TDP1 inh inactive, ELG1 DNA repair inactive, TDP1 cell CPT 5.8µM, TDP1 cell noCPT inconclusive, IL1B secr inh inactive and Giardia kill inactive.
COCCCNC(=O)/C(C#N)=C/c1ccc(OCC(=O)O)c(OC)c1 was read as TDP1 inh inactive, ELG1 DNA repair inactive, TDP1 cell CPT inactive, TDP1 cell noCPT inactive, IL1B secr inh inactive and Giardia kill inactive.
Screening CN(Cc1cn(-c2ccccc2)nc1-c1ccc2c(c1)OCO2)Cc1nccn1C returned TDP1 inh inactive, ELG1 DNA repair inconclusive, TDP1 cell CPT 25.9µM, TDP1 cell noCPT 23.1µM, IL1B secr inh inconclusive and Giardia kill inactive.
Screening COc1ccc(Cl)cc1NC(=O)NC1CCCCC1 returned TDP1 inh inactive, ELG1 DNA repair inactive, TDP1 cell CPT inactive, TDP1 cell noCPT inconclusive, IL1B secr inh inactive and Giardia kill inactive.
Screening O=C(O)/C=C/C(=O)NCCc1ccccc1 returned TDP1 inh inactive, ELG1 DNA repair inconclusive, TDP1 cell CPT inactive, TDP1 cell noCPT inactive, IL1B secr inh inactive and Giardia kill inactive.
`CCOC(=O)c1ccc(N2C(=O)c3n[nH]c(-c4ccco4)c3C2c2ccc(C)cc2)cc1` (stereo not given) gave TDP1 inh inactive, TDP1 cell CPT 26µM and TDP1 cell noCPT 10µM.
For O=C1CCN(CCCN2CCC(=O)NC2=S)C(=S)N1 the results were TDP1 cell CPT inactive, TDP1 cell noCPT inactive and IL1B secr inh inactive.
`Cc1ccc(C)c(N2CCN(CCCc3ccccc3)CC2)c1` gave ELG1 DNA repair inactive, TDP1 cell CPT 21µM, TDP1 cell noCPT inconclusive, IL1B secr inh inactive and Giardia kill inactive.
Screening O=C(Nc1ccccc1)O[C@@H]1C[C@H]2CCC(=O)N3CC[C@@H](C1)[C@@H]23 returned ELG1 DNA repair inconclusive, TDP1 cell CPT inconclusive and TDP1 cell noCPT 11.2µM.
For CSC1=C(C#N)C(c2ccccc2Cl)C2=C(N1)c1ccccc1C2=O (stereo not given) the results were TDP1 inh inactive, ELG1 DNA repair inactive, TDP1 cell CPT 23µM, TDP1 cell noCPT 18µM, IL1B secr inh -98 and Giardia kill inactive.
O=C(CSc1ccc(Cl)cc1)NNC(=O)c1ccncc1 was read as TDP1 inh inactive, ELG1 DNA repair inactive, TDP1 cell CPT inactive, TDP1 cell noCPT inactive, IL1B secr inh inactive and Giardia kill inactive.
`O=C(N/N=C/c1ccccc1Cl)C1CC1` gave TDP1 inh inactive, ELG1 DNA repair inactive, TDP1 cell CPT inactive, TDP1 cell noCPT inactive, IL1B secr inh inconclusive and Giardia kill inactive.
`COCCN(C(=S)Nc1ccc(C)c(C)c1)C(C)c1ccco1` (stereo not given) gave TDP1 inh inactive, ELG1 DNA repair inconclusive, TDP1 cell CPT inconclusive, TDP1 cell noCPT inconclusive, IL1B secr inh inactive and Giardia kill inactive.
`CC(=O)OCC(=O)C1(O)CCC2C3CC(C)C4=CC(=O)C=CC4(C)C3=CCC21C` (stereo not given) gave TDP1 cell CPT inconclusive, TDP1 cell noCPT inconclusive, IL1B secr inh inactive and Giardia kill inactive.
Cc1sc2nc(C(C)C)nc(SCC(=O)N3CCN(C(=O)c4ccco4)CC3)c2c1C was read as TDP1 inh inactive, ELG1 DNA repair 18µM, TDP1 cell CPT inconclusive, TDP1 cell noCPT inconclusive, IL1B secr inh inactive and Giardia kill inactive.
For CCOCCCNC(=O)c1cccc(OC2CCN(S(C)(=O)=O)CC2)c1 the results were ELG1 DNA repair inconclusive, TDP1 cell CPT inactive, TDP1 cell noCPT inactive, IL1B secr inh inactive and Giardia kill inactive.
`Cc1ccc(-n2c(=O)c3c4c(sc3n(CC(=O)Nc3cccc(Cl)c3)c2=O)CCCCC4)cc1C` gave TDP1 inh inactive, TDP1 cell CPT inactive and TDP1 cell noCPT inactive.
Screening N#Cc1c2c(c(NCc3ccco3)n3c1nc1ccccc13)CCC2 returned TDP1 inh inactive, ELG1 DNA repair inconclusive, TDP1 cell CPT inactive, TDP1 cell noCPT 21µM, IL1B secr inh inactive and Giardia kill inactive.
